From PubChem BioAssay AID1645850 (National Center for Advancing Translational Sciences (NCATS), 2021)
Records with an inconclusive call do not appear. The source made the active and inactive calls. Calls follow the shape of the dose curve; as a rule, active = well fitted curve in the direction sought with a large enough effect in the repeat runs; inconclusive = weak or mixed curves, or another doubt; inactive = no such curve, though single readings can be large or run the other way.

Assay: Comparison of Janus kinase inhibitors to block the type I interferon pathway in human skeletal muscle cells: CTG Counterscreen
Conditions: human skeletal muscle cells viability, CellTiter-Glo ATP luminescence; series mostly up to 45.9 µM
From the text: Assay Submitter (PI): Travis B. Kinder Ph.D.
National Center for Advancing Translational Sciences (NCATS)
The family of Janus kinases (JAK1, JAK2, JAK3, TYK2) mediate signal transduction from cytokine receptors through phosphorylation and activation of intracellular signaling pathways and transcription factors. Small molecule antagonists of JAKs (jakinibs) have been developed with varying selectivity for the use in malignancies and immune regulation. […] We have assayed a library of 48 jakinibs for their ability to inhibit the JAK1/TYK2-dependent type I interferon (IFN) - major histocompatibility complex (MHC) class I pathway in human skeletal muscle cells genome-engineered to fuse a pro-luminescent HiBiT peptide to endogenous MHC class I.
The assay utilized CRISPR/Cas9 genome-engineered immortalized human myoblasts, C25cl48, where a pro-luminescent reporter HiBit was fused to the C-terminus of endogenous MHC class I allele HLA-B*08:01 (HLA-B HiBit myoblasts) (Kinder et al., 2020). […] After 24 hrs of treatment, cells were assayed by CellTiter-Glo Luminescent Cell Viability Assay (Promega) and luminescence measured by a ViewLux 1430 Ultra HTS (Perkin Elmer). […]
7; Detector; 5 sec; Measure luminescence with ViewLux 1430 Ultra HTS (Perkin Elmer). […]

SMILES | outcome
CC1CCCCCC(=O)c2c(O)cc(O)cc2CC(=O)O1 (configuration not stated) | inactive
CC(C)(O)/C=C\C(=O)[C@](C)(O)[C@H]1[C@H](O)C[C@]2(C)[C@@H]3CC=C4[C@@H](C=C(O)C(=O)C4(C)C)[C@]3(C)C(=O)C[C@@]12C | inactive
